Source: PubChem BioAssay (NMMLSC)
Rows were chosen to be rich in hits. Some 1.2% of all compounds tested hit in one or more screens of this group.
RGS16-Gao = RGS16-Galphao interaction regulator (human); hit rate 0.38% among 220,000; binding response (% of control), % at 10 µM; bead-based flow cytometry RGS16-Galphao binding, fluorescence; actives lie on both sides;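 further: Galphao activated by GDP with aluminum fluoride before binding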
Target sequence (O15492 whole entry, looked up): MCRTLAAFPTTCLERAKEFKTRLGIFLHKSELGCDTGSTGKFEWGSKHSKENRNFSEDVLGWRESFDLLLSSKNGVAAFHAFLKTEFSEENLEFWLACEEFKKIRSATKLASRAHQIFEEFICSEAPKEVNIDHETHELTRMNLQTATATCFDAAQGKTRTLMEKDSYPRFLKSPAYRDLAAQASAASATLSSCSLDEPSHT
Target sequence (P09471 whole entry, looked up): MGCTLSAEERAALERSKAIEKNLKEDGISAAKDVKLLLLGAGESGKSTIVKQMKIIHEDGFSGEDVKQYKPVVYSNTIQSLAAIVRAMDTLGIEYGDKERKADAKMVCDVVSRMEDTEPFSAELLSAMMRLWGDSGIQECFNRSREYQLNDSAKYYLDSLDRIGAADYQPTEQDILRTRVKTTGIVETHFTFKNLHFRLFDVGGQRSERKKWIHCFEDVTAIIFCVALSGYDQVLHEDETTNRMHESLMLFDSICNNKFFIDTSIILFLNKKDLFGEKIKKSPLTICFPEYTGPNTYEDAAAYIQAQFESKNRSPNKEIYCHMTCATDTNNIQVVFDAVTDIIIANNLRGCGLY
GSH bead fluor = compound fluoresces at 488/530 nm on GSH beads; hit rate 0.25% among 190,000; GSH beads flow cytometry, compound fluorescence 488/530 nm; active compounds read high; AID 1776; fluorescence (KMESF) at 10 µM; in the data active means fluorescence above about 89;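 further: glutathione beads carrying GST-tagged Bcl family fusion proteins plus one bare bead set; values are compound well signal with DMSO vehicle wells as background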
Avidin bead fluor = avidin bead compound fluorescence profile | Avidin beads, compound fluorescence 488/530 nm, flow cytometry; active compounds read high | fluorescence (KMESF) at 10 µM | hit rate 0.38% among 220,000; in the data active means fluorescence above about 47
RGS8-Gao = human RGS8-Galphao interaction regulation | P09471 | multiplexed bead flow cytometry, RGS8-Galphao binding; actives lie on both sides | response (percent of control binding), % at 10 µM | hit rate 0.34% among 220,000; in the data active means response below about 60% or above about 140%; inactive means in between;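 further: Galphao activated as the GDP aluminium fluoride complex binding bead-coupled RGS8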
Target sequence (P09471 whole entry, looked up): as above
RGS4-Gao reg = human RGS4-Galphao interaction regulation. P09471. Multiplexed bead flow cytometry, RGS4-Galphao binding; actives lie on both sides. binding response (% of control), % at 10 µM. hit rate 0.33% among 220,000; in the data active means binding response below about 49% or above about 150%; inactive means in between;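 further: fluorescent Galphao activated with aluminum fluoride binding bead-coupled RGS4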
RGS7-Gao = modulates binding of RGS7 to human Galphao; binding response (% of control), % at 10 µM; AID 1439; hit rate 0.35% among 220,000; Multiplexed bead flow cytometry; actives lie on both sides; in the data active means binding response below about 49% or above about 150%; inconclusive means no clear call, values can overlap the other calls; inactive means in between;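 further: fluorescent Galphao held in activated GDP-AlF4 state binding bead-coupled RGS7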
RGS4-Gao HTS = RGS4-Galphao interaction regulator (human); multiplexed bead flow cytometry, RGS–Galpha-o binding; hit rate 99% among 1,600; shares compounds with RGS16-Gao; RGS4–Galpha-o binding response, % at 10 µM;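 further: fluorescently labeled Galpha-o bound to GDP with aluminium fluoride binding biotinylated RGS beads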
Avidin counter = counter-screen: compounds disrupting biotin binding to avidin beads | shares compounds with RGS16-Gao | streptavidin beads, fluorescein-biotin binding, flow cytometry | inhibition, % at 10 µM | 1,700 tested, under 10 active | AID 1783;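 active means inhibition above 50%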;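 further: median green fluorescence of gated singlet beads compared with DMSO control wells; 0% = DMSO wells and 100% = complete loss of bead fluorescence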
RGS8-Gao single = RGS8-Galphao interaction regulation, single point confirmation; binding response (% of control), % at 10 µM; AID 1836; shares compounds with RGS16-Gao; bead-based flow cytometry RGS8-Galphao binding, fluorescence; actives lie on both sides; hit rate 3% among 1,700; in the data active means binding response below about 72% or above about 130%; inactive means in between;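 further: Galphao activated as GDP AlF4 complex before binding bead RGS8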
RGS7-Gao single = RGS7-Galphao interaction regulation, single point confirmation; response (percent of control binding), % at 10 µM; bead-based flow cytometry RGS7-Galphao binding; actives lie on both sides; AID 1837; shares compounds with RGS16-Gao; hit rate 7.8% among 1,700; in the data active means response below about 75% or above about 130%; inactive means in between;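 further: fluorescent Galphao activated with GDP and aluminum fluoride binding bead-coupled RGS7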
RGS16-Gao single = confirmation of regulators of human RGS16-Galphao interaction; bead-based flow cytometry, RGS16-Galphao binding; actives lie on both sides; AID 1838; hit rate 4% among 1,700; shares compounds with RGS16-Gao; response (% of control binding), % at 10 µM; in the data active means response below about 74% or above about 130%; inactive means in between;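 further: Galphao activated as the GDP aluminium fluoride complex binding bead-coupled RGS16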
RGS4-Gao single = confirmation of regulators of human RGS4-Galphao interaction | shares compounds with RGS16-Gao | RGS4-Galphao binding, multiplexed bead flow cytometry; actives lie on both sides | binding response (% of control), % at 10 µM | hit rate 4% among 1,700; in the data active means binding response below about 74% or above about 130%; inactive means in between
RGS19-Gao single = RGS19-Galphao interaction regulation, single point confirmation; shares compounds with RGS16-Gao; bead-based flow cytometry RGS19-Galphao binding; actives lie on both sides; response (percent of control binding), % at 10 µM; hit rate 5% among 1,700; AID 1841; in the data active means response below about 50% or above about 160%; inactive means in between;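 further: 100% = no compound control and 0% = blank background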
Numbers without * were called inactive; u = inconclusive; x = not tested or not shown; [ ] = another dose, or the depositor's remark. Unless noted, how the calls were made is not given here.

SMILES	RGS16-Gao	GSH bead fluor	Avidin bead fluor	RGS8-Gao	RGS4-Gao reg	RGS7-Gao	RGS4-Gao HTS	Avidin counter	RGS8-Gao single	RGS7-Gao single	RGS16-Gao single	RGS4-Gao single	RGS19-Gao single
Cc1cc(NC(=O)c2cc(-c3cccs3)nc3ccccc23)no1	107	18	233*	97	95	256*[activator]	95*	5	100	94	102	100	76
CCCc1nc(SCC(=O)c2ccc(OC)cc2)c2ccccc2n1	x	20	x	x	x	x	x	2	102	105	104	103	106
Cc1nc(NC(=O)C(C)Oc2cccc(Cl)c2)sc1C(=O)N(C)C (stereo not given)	88	7	11	98	96	94	x	x	x	x	x	x	x
CC(NC(=S)N1CCN(c2ccccc2)CC1)c1ccccc1 (stereo not given)	102	x	8	102	98	u	x	x	x	x	x	x	x
COc1ccc(/C(C)=N/OCC(=O)N2CC3(C)CC2CC(C)(C)C3)cc1 (stereo not given)	-45	13	1	282*[activator]	304*[activator]	276*[activator]	x	0	107	109	113	109	124
COC(=O)C1=C(N)Oc2cc(C)n(Cc3cccnc3)c(=O)c2C1c1cccc(OC)c1OC (stereo not given)	118	28	148*	91	125	240*[activator]	125*	-1	100	101	102	101	94
CC1=NOC(=O)/C1=C/c1ccc(N(C)C)cc1	100	34	13	100	101	102	x	x	x	x	x	x	x
CCCc1cc(=O)[nH]c(SCC(=O)Nc2ccc3c(c2)CCC3)n1	113	13	11	102	103	100	x	x	x	x	x	x	x
COC(=O)c1ccccc1NC(=O)c1ccc2c(c1)OCCO2	231*[activator]	52	15	131	134	137	134*	1	98	94	97	100	87
CN(c1ccccc1)S(=O)(=O)c1cccc(C(=O)Nc2ccc3c(c2)CCC3)c1	18*	12	8	87	102	91	102*	-1	101	103	103	102	94
O=C(COc1ncnc2ccccc12)N1CCN(S(=O)(=O)c2ccccc2)CC1	89	21	12	99	98	99	x	x	x	x	x	x	x
N=C(N)N1CCN(Cc2ccccc2)CC1	98	13	9	102	102	103	x	x	x	x	x	x	x
COc1ccc(S(=O)(=O)Cc2ccc(C(=O)NCCc3ccc(S(N)(=O)=O)cc3)o2)cc1	183*[activator]	22	9	121	105	110	105*	-1	107	85	110	93	66
COc1cc2[nH]c(=S)n(C3CC3)c(=O)c2cc1OC	102	12	9	100	103	u	x	x	x	x	x	x	x
Cc1ccccc1N=C(NOCc1ccc(Cl)cc1Cl)c1nonc1N	x	37	x	x	x	x	x	2	96	95	94	96	103
Cc1c(NC(=O)COC(=O)COc2ccc(Nc3ccccc3)cc2)c(=O)n(-c2ccccc2)n1C	142	14	11	140*[activator]	143	155*[activator]	143*	x	x	x	x	x	x
COc1ccccc1NC(=O)C1CCCCC1	100	26	90*	97	107	158*[activator]	107*	x	x	x	x	x	x
Cc1ccc(S(=O)(=O)/N=C2/C=C(Sc3ncn[nH]3)C(=O)c3ccccc32)cc1	15*	8	6	64	87	79	87*	x	x	x	x	x	x
O=C(Nc1ccc(Cl)cc1)Nc1cc([N+](=O)[O-])ccc1F	103	9	4	101	98	98	x	x	x	x	x	x	x
N#C/C(=C/c1ccc(N2CCCCC2)o1)C(=O)Nc1ccc2ccccc2c1	164	82	111*	91	177*[activator]	192*[activator]	x	2	103	175*[activator]	138*[activator]	148*[activator]	220*[activator]
COC(=O)C1(Cc2ccccc2)NC(c2ccc(F)cc2)C2C(=O)N(C)C(=O)C21 (stereo not given)	-7.0*	14	1	38*	32*	40*	x	2	98	63*	89	72*	92
O=[N+]([O-])c1ccc2c(c1)N([O-])C1(CCCCC1)[N+]2=O	32	x	4	35*	91	u	91*	x	x	x	x	x	x
O=C1OC(/C(=C\Nc2cc(Cl)ccc2O)[N+](=O)[O-])c2ccccc21 (stereo not given)	99	8	17	100	103	u	x	x	x	x	x	x	x
COC(=O)C1=C(N)N(c2ccccc2F)C2=C(C(=O)CC(C)(C)C2)C1c1ccc(OC)c(OC)c1 (stereo not given)	108	10	6	103	101	100	x	x	x	x	x	x	x
O=C(NCCOC(=O)c1ccccc1C(=O)OCCNC(=O)c1cccnc1)c1cccnc1	100	36	6	100	100	101	x	x	x	x	x	x	x
SMILES	RGS16-Gao	GSH bead fluor	Avidin bead fluor	RGS8-Gao	RGS4-Gao reg	RGS7-Gao	RGS4-Gao HTS	Avidin counter	RGS8-Gao single	RGS7-Gao single	RGS16-Gao single	RGS4-Gao single	RGS19-Gao single
CCc1c(O)c(/C(C)=N\O)c(=O)n(-c2ccccc2)c1-c1ccccc1	271*[activator]	10	14	128	111	115	111*	10	105	93	102	93	76
CC(C)(C(=O)Nc1nccs1)c1ccccc1	147	13	12	139	137	156*[activator]	137*	3	103	109	104	106	107
Nc1ccc(C(CC(=O)O)n2cccc2)cc1 (stereo not given)	96	7	13	72	83	39*	83*	-1	97	80	90	89	66
COc1ccc(NC(=O)CSc2nnc(CNC(=O)c3ccco3)o2)cc1	111	11	25	105	105	108	x	x	x	x	x	x	x
COc1ccc(N2CCN(C(=O)c3cccn4c(=O)c5ccccc5nc34)CC2)cc1	105	17	11	102	101	101	x	x	x	x	x	x	x
O=C(COC(=O)c1ccccc1Oc1ccccc1)NC1CC1	102	16	9	100	103	103	x	x	x	x	x	x	x
